Source: PubChem BioAssay (NCI)
About 79,000 compounds went through this panel and 15% of them were active in at least one assay; those are over-represented in the sample as a whole. The source made the active and inactive calls. Cut-off read from the data, not from the text of the source: active = growth inhibition above about 70%; inactive = the rest.

Key:
[1] = NCI Yeast Anticancer Drug Screen. Data for the rad50 strain (AID 155);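 note: 0% = growth of vehicle-only cultures of the same strain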; conditions: S. cerevisiae rad50 strain growth inhibition, hits give high values
How it was run: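 Growth of the mutant yeast was measured after compound exposure and referenced to vehicle-treated cultures.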

[2] = NCI Yeast Anticancer Drug Screen. Data for the mec2-1 strain (AID 157); conditions: S. cerevisiae mec2-1 strain, hits give high values
How it was run: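 Readout is yeast growth inhibition, normalised to vehicle-treated controls, in the mec2-1 strain exposed to compound.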

[3] = NCI Yeast Anticancer Drug Screen. Data for the sgs1 mgt1 strain (AID 161);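 note: 0% = growth of cultures given vehicle only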; conditions: S. cerevisiae sgs1 mgt1 strain, hits give high values
How it was run: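 Percent growth inhibition was derived by comparing compound-exposed mutant yeast with vehicle-exposed cultures. The strain carries alterations in DNA damage repair.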

[4] = NCI Yeast Anticancer Drug Screen. Data for the cln2 rad14 strain (AID 165);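 note: 0% = growth equal to vehicle treated cultures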; conditions: S. cerevisiae cln2 rad14 strain, hits give high values
How it was run: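 Relative to vehicle controls, growth inhibition of compound-treated cln2 rad14 yeast was recorded.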

[5] = NCI Yeast Anticancer Drug Screen. Data for the bub3 strain (AID 167); conditions: S. cerevisiae bub3 mutant strain, hits give high values
How it was run: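 Whole-cell yeast assay. The mutant strain was incubated with compounds, and growth inhibition was determined by comparison with vehicle-treated cells.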

[6] = NCI Yeast Anticancer Drug Screen. Data for the mlh1 rad18 strain (AID 175); conditions: S. cerevisiae mlh1 rad18 strain growth inhibition, hits give high values
How it was run: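 Test agents were incubated with a yeast strain of defined genotype (DNA damage repair defect). Inhibition of growth was derived by comparison with vehicle-exposed cultures.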

[7] = at 5.0 µM (retest, dose inferred, filed as 0.5)
[8] = at 50.0 µM (retest, dose inferred, filed as 5.0)

Measured: growth inhibition

Nc1nc(-c2cccnc2)nc(N)c1N=O
active: [1]; [8] 82% | [2]; [8] 79% | [2]; at 50.0 µM 79.2% | [3]; [8] 88% | [3]; at 50.0 µM 70.6% | [4]; [8] 90% | [5]; [8] 92% | [5]; at 50.0 µM 91.1% | [6]; [8] 94% | [6]; at 50.0 µM 79.1%
inactive: [1]; [7] 7% | [1]; at 50.0 µM 61.4% | [2]; [7] 15% | [3]; [7] 15% | [4]; [7] 1% | [4]; at 50.0 µM 66.5% | [5]; [7] 36% | [6]; [7] 25%

Cc1ccc2ccc3ccc(C)nc3c2n1
active: [1]; [7] 94% | [1]; [8] 93% | [1]; at 50.0 µM 95.1% | [2]; [7] 92% | [2]; [8] 94% | [2]; at 50.0 µM 96.3% | [3]; [7] 93% | [3]; [8] 96% | [3]; at 50.0 µM 96.5% | [4]; [7] 91% | [4]; [8] 89% | [4]; at 50.0 µM 94.3% | [5]; [7] 96% | [5]; [8] 94% | [5]; at 50.0 µM 97% | [6]; [7] 94% | [6]; [8] 94% | [6]; at 50.0 µM 95.8%

CCOC(=O)/C(=C\c1ccccc1)C(=O)CCN1CCOCC1
inactive: [1]; [7] 37% | [2]; [7] 24% | [3]; [7] 12% | [3]; at 50.0 µM 41% | [4]; [7] 45% | [5]; [7] 20% | [6]; [7] 10%
active: [1]; [8] 99% | [1]; at 50.0 µM 95.5% | [2]; [8] 99% | [2]; at 50.0 µM 84.5% | [3]; [8] 99% | [4]; [8] 99% | [4]; at 50.0 µM 75.9% | [5]; [8] 99% | [5]; at 50.0 µM 76% | [6]; [8] 99% | [6]; at 50.0 µM 84.8%

CC(C)(O)[C@H](CCO)O[Si](c1ccccc1)(c1ccccc1)C(C)(C)C
active: [1]; [8] 97% | [1]; at 50.0 µM 98.3% | [2]; [8] 98% | [2]; at 50.0 µM 92% | [3]; [8] 97% | [3]; at 50.0 µM 98.2% | [4]; [8] 97% | [4]; at 50.0 µM 97.5% | [5]; [8] 98% | [5]; at 50.0 µM 98.5% | [6]; [8] 97% | [6]; at 50.0 µM 98.6%
inactive: [1]; [7] 26% | [2]; [7] 18% | [3]; [7] 13% | [4]; [7] 17% | [5]; [7] 4% | [6]; [7] 23%

C(=C/c1ccnc2ccccc12)/c1cccs1
inactive: [1]; [7] -2% | [2]; [7] 1% | [3]; [7] 2% | [4]; [7] 0% | [4]; [8] 57% | [5]; [7] 4% | [6]; [7] -2%
active: [1]; [8] 93% | [1]; at 50.0 µM 98.2% | [2]; [8] 93% | [2]; at 50.0 µM 98.8% | [3]; [8] 91% | [3]; at 50.0 µM 98.8% | [4]; at 50.0 µM 98.1% | [5]; [8] 81% | [5]; at 50.0 µM 98.3% | [6]; [8] 94% | [6]; at 50.0 µM 98.2%

COc1ccc(Cc2ccc3c(C)cc(Cl)nc3c2)cc1
inactive: [1]; [7] 1% | [2]; [7] -8% | [2]; at 50.0 µM 67.8% | [3]; [7] -5% | [4]; [7] 1% | [4]; [8] 29% | [4]; at 50.0 µM 31.6% | [5]; [7] 10% | [6]; [7] 0%
active: [1]; [8] 74% | [1]; at 50.0 µM 77% | [2]; [8] 87% | [3]; [8] 96% | [3]; at 50.0 µM 87% | [5]; [8] 78% | [5]; at 50.0 µM 89% | [6]; [8] 93% | [6]; at 50.0 µM 86.3%

N#C/C(=C/c1ccc([N+](=O)[O-])o1)c1ccccc1
active: [1]; at 50.0 µM 75.8%
inactive: [1]; [7] -6% | [1]; [8] -7% | [2]; [7] -19% | [2]; [8] -7% | [2]; at 50.0 µM -20.1% | [3]; [7] -6% | [3]; [8] -1% | [3]; at 50.0 µM 27.9% | [4]; [7] 12% | [4]; [8] 23% | [4]; at 50.0 µM 32.8% | [5]; [7] -4% | [5]; [8] -2% | [5]; at 50.0 µM -13.7% | [6]; [7] -21% | [6]; [8] 21% | [6]; at 50.0 µM 5.9%

O=C(c1ccccc1)c1[nH]c2ccccc2c(=O)c1-c1ccc([N+](=O)[O-])cc1
active: [1]; [8] 96% | [1]; at 50.0 µM 97.6% | [2]; [8] 98% | [2]; at 50.0 µM 97.5% | [3]; [8] 98% | [3]; at 50.0 µM 98.3% | [4]; [8] 97% | [4]; at 50.0 µM 97.6% | [5]; [8] 96% | [5]; at 50.0 µM 97.5% | [6]; [8] 94% | [6]; at 50.0 µM 98.3%
inactive: [1]; [7] -6% | [2]; [7] -9% | [3]; [7] -16% | [4]; [7] -13% | [5]; [7] -8% | [6]; [7] 3%

CCOC(=O)/C=C1/C(=O)OC2C1OC1OC(C)(C)OC12 (stereo not given)
active: [1]; [8] 99% | [2]; [8] 100% | [3]; [8] 100% | [4]; [8] 100% | [5]; [8] 100% | [6]; [8] 99%
inactive: [1]; [7] 9% | [1]; at 50.0 µM 6.3% | [2]; [7] 16% | [2]; at 50.0 µM 34.8% | [3]; [7] -5% | [3]; at 50.0 µM 57% | [4]; [7] 37% | [4]; at 50.0 µM -15.1% | [5]; [7] 33% | [5]; at 50.0 µM 26.1% | [6]; [7] 7% | [6]; at 50.0 µM 54.8%

CC(C)CC(C(=O)SCC(C)N1CCCC1)c1ccccc1 (stereo not given)
active: [4]; at 50.0 µM 71.4%
inactive: [1]; [7] 0% | [1]; [8] 35% | [1]; at 50.0 µM 48% | [2]; [7] 8% | [2]; [8] 33% | [2]; at 50.0 µM 36.1% | [3]; [7] 26% | [3]; [8] 56% | [3]; at 50.0 µM 49.6% | [4]; [7] 12% | [4]; [8] 43% | [5]; [7] 15% | [5]; [8] 59% | [5]; at 50.0 µM 51.8% | [6]; [7] 11% | [6]; [8] 37% | [6]; at 50.0 µM 59.2%
